The values below come from PubChem BioAssay (NCATS).

Molecules are shown by their SMILES. Inconclusive results are not listed. Values without a mark were called inactive. Active and inactive are the calls of the source. Calls follow the shape of the dose curve; as a rule, active = well fitted inhibition curve with a large enough effect; inconclusive = small, poorly fitted or top-dose-only effect; inactive = flat fitted curve, though single readings scatter. Bridge positions count the residues as written; N and C are the ends. Square brackets hold non-standard residues; d marks the D form. Peptide text beside a SMILES is read from it. Orn = NCCC[CH](N)C(=O)O; Mpa = O=C(O)CCS
% is scaled to controls: 0 for no effect and ±100 for the full control effect; potency is read from the fitted curve at half-maximal effect.

For the experiment, the target named is Glutathione peroxidase 1 (Homo sapiens) (UniProt P07203). Briefly: Primary qHTS Assay for Inhibitors of Recombinant Selenoprotein Glutathione Peroxidase 1 (GPX1) (AID 1845191). Also: nearly all actives have a fitted effect of over 65% in size. Particulars: recombinant GPX1, GR-coupled NADPH fluorescence, 15 min; series mostly up to 48.8 µM; activity, negative = inhibition: at the top concentration. The method in brief: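 10 nM GPX1 + cpd, 30 min RT; start w/ 1 mM GSH, 0.5 mM cumene hydroperoxide, 0.5 mM NADPH, 100 nM GR, 0.01% BSA; buffer 50 mM Tris-HCl pH 7.5, 2 mM EDTA, 150 mM NaCl; Fl 340/450, 0 & 15 min.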
Glutathione peroxidase 1 (Homo sapiens), sequence (P07203 whole entry, looked up): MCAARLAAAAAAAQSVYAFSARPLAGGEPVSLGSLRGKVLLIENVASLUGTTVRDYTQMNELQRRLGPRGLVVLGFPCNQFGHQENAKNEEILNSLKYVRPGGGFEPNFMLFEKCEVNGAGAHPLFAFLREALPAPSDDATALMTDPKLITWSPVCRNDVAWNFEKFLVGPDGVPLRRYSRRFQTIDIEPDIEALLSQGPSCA
(In general: qHTS replaces the single test concentration by a dilution series.)
`Nc1c(C(=O)Nc2ccc(F)cc2)sc2nc(-c3cccs3)cc(C(F)(F)F)c12`: the Potency was 14.3 µM (active).

In the case of `C#C[C@]1(O)CC[C@H]2[C@@H]3CCC4=CC(=O)CC[C@@H]4[C@H]3C(=C)C[C@@]21CC`, the outcome was inactive.

Regarding `O=C(CCCCCCSc1ccc2ccccc2c1)NO`, the outcome was inactive.

On to `COc1ccccc1Nc1nc(-c2sc(NC(C)=O)nc2C)cs1`, for which the Potency was 20.2 µM (active).

On to `COc1ccc(-c2nn3c(-c4ccco4)nnc3s2)cc1OC`, for which the “activity, negative = inhibition” value is -15%.

As for `C1CCC[C@H]2CCCN3CC[C@H](CCCCCC[C@@H]4CCCN5CC[C@H](CC1)O[C@H]45)O[C@H]23`, the activity, negative = inhibition is 1.08% [at 0.127 µM].

With `COc1cc2oc(-c3ccccc3)cc(=O)c2c(OC)c1OC`, the “activity, negative = inhibition” value was -19.6%.

Turning to `CCc1ccc(Nc2c(F)c(F)cc(F)c2F)c(CC(=O)O)c1`, the outcome was inactive.

Take `CC(C)N(CCCCOCC(=O)O)c1cnc(-c2ccccc2)c(-c2ccccc2)n1`: the result was inactive.

On to `CC(C)(C)NCC(O)COc1ccccc1C1CCCC1` (configuration not stated), for which the “activity, negative = inhibition” value was -17%.

As to `O=C(OCCN(CCO)CCO)c1ccccc1O`, the “activity, negative = inhibition” value is 4.43%.

Regarding `CN(Cc1cccc(N2CCN(C(c3ccccc3)c3ccccc3)CC2)c1)[S+](C)(=O)[O-]`, the “activity, negative = inhibition” value is 1.17%.

Turning to `CNCC(=O)OCc1cccnc1N(C)C(=O)OC(C)[n+]1cnn(C[C@](O)(c2cc(F)ccc2F)[C@@H](C)c2nc(-c3ccc(C#N)cc3)cs2)c1` (some centres not stated), the “activity, negative = inhibition” value was -23.9%.

With `CC[C@H]1OC(=O)C[C@@H](O)[C@H](C)[C@@H](OC2OC(C)C(O)C(N(C)C)C2O)[C@@H](CCN2CCCCC2)C[C@@H](C)C(=O)/C=C/C(C)=C/[C@@H]1CN1CCCCC1` (some centres not stated), the “activity, negative = inhibition” value is 1.23%.

For the molecule `Cc1ccc(C(=O)/C=C/c2ccccc2)s1`, the “activity, negative = inhibition” value is -15%.

Consider `Cc1ccc2occ(-c3cc(-c4ccc(F)cc4)nc4c3COc3ccc(F)cc3-4)c(=O)c2c1`, for which the “activity, negative = inhibition” value is -1.46%.

As to `Cc1oc(-c2ccccc2)nc1CCOc1ccc(CC2C(=O)NOC2=O)cc1` (configuration not stated), the “activity, negative = inhibition” value was -32.4%.

With `CC(C)C(=O)SCCCCCCC(=O)Nc1nc(-c2ccccc2)cs1`, the “activity, negative = inhibition” value is -1.07%.

Consider `COc1cccc(-n2c(=O)[nH]c3cc(Cl)n(-c4ccc(-c5cccc(OC)c5O)cc4)c3c2=O)c1`, for which the “activity, negative = inhibition” value is -14.3%.

For `Cc1ccc(N2CCN(C(=O)CCc3c(C)nc4c(c3C)c(=O)n(C)c(=O)n4C)CC2)c(C)c1`, the outcome was inactive.

Regarding `CNCCN1CCC(OCc2ccccc2)CC1`, the result was inactive.

As for `CCOc1ccc(CC2NC(=O)CCSSCC(C(=O)N3CCCC3C(=O)NC(CCCN)C(=O)NCC(N)=O)NC(=O)C(CC(N)=O)NC(=O)C(C(C)O)NC(=O)C(C(C)CC)NC2=O)cc1` (configuration not stated) ([Mpa]Y(Et)ITNCP[Orn]G-NH2; disulfide 1-6; configuration not given here), the “activity, negative = inhibition” value is -24.3%.

As to `O=C(O)CSc1nnc(Br)n1-c1ccc(C2CC2)c2ccccc12`, the outcome was inactive.

With `C=C(C)CNc1ccc(C(C)C(=O)O)cc1` (configuration not stated), the “activity, negative = inhibition” value is -16.7%.

As for `CC1(COc2ccc(N3CCC(Oc4ccc(OC(F)(F)F)cc4)CC3)cc2)Cn2cc([N+](=O)[O-])nc2O1` (configuration not stated), the “activity, negative = inhibition” value was -11.5%.

For the molecule `Cc1ccc(Nc2ncc(C(=O)N3CCN(c4ccc(F)cc4)CC3)c3ccccc23)cc1Cl`, the “activity, negative = inhibition” value is -12.7%.

With `CN[C@@H]1[C@H](O[C@H]2[C@H](O[C@@H]3[C@@H](O)[C@H](O)[C@@H](N=C(N)N)[C@H](O)[C@H]3NC(=N)N)O[C@@H](C)[C@]2(O)CO)O[C@@H](CO)[C@H](O)[C@H]1O`, the outcome was inactive.
